# How the values were obtained:
# Assay in all cases: PBM binding z-score (relative to random genomic background probes); higher = stronger binding; sequences stand for … in GC…GCGATTGACAGCGTAGAATGAAGG
# [1] = system: FXR:RXRa (NR concentration 270 nM, RXRa partner concentration 90 nM)
# How it was run: (§1)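 Random background probes are the reference for binding z-scores. These scores derive from regression-normalized fluorescence on custom Agilent 4×180K protein-binding microarrays incubated 1 h with ligand-free nuclear receptor dimers. Binding was detected with antibodies against each partner (one per run).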
# [2] = system: LXRa:RXRa (NR concentration 270 nM, RXRa partner concentration 90 nM)
# How it was run: as §1
# [3] = system: LXRa homodimer (NR concentration 270 nM)
# How it was run: as §1
# [4] = system: LXRb:RXRa (NR concentration 270 nM, RXRa partner concentration 90 nM)
# How it was run: as §1
# [5] = system: LXRb homodimer (NR concentration 270 nM)
# How it was run: as §1
# [6] = system: PPARa:RXRa (NR concentration 270 nM, RXRa partner concentration 90 nM)
# How it was run: as §1
# [7] = system: PPARg:RXRa (NR concentration 180 nM, RXRa partner concentration 90 nM)
# How it was run: as §1
# [8] = system: PPARg:RXRa 270nM:90nM, anti-RXR (NR concentration 270 nM, RXRa partner concentration 90 nM)
# How it was run: as §1
# [9] = system: PPARg:RXRa 30nM:10nM, anti-RXR (NR concentration 30 nM, RXRa partner concentration 10 nM)
# How it was run: as §1
# [10] = system: PPARg:RXRa 90nM:30nM, anti-RXR (NR concentration 90 nM, RXRa partner concentration 30 nM)
# How it was run: as §1
Sequence,PBM binding z-score [1],PBM binding z-score [2],PBM binding z-score [3],PBM binding z-score [4],PBM binding z-score [5],PBM binding z-score [6],PBM binding z-score [7],PBM binding z-score [8],PBM binding z-score [9],PBM binding z-score [10]
ACTCGGAGGACAAAGGCCAGAGCTACGCCAGTGA,-0.254,-0.622,-0.482,-1.08,-0.835,0.196,1.47,2.38,0.441,1.97
AGAATGAGGTTATTAAGATCCGGGAATTGCGGTC,1.33,2.41,-0.0229,1.24,-0.217,2.49,1.06,1.15,0.0449,0.869
TAGCCTAGGTCATTGGGGCAGTATAGTACGCATC,4.67,3.57,1.22,3.42,0.997,4.2,4.24,4.06,1.15,3.06
CGAACTAGGTCAAGGACCGTGAATCTCCGCACGC,3.28,2.1,-0.026,1.26,-0.781,4.64,7.76,6.89,4.37,6.74
CCTACTGGGCCATTAGGTCATTGATATCAACGTT,1.06,0.977,0.832,1.24,-0.52,2.76,3.46,3.68,1.32,3.03
ACTTACGGGTCAACGAGGCTATAGCACGCGTATA,7.11,4.24,0.0789,3.85,0.747,5.82,5.21,4.87,1.81,3.64
ATCTCTAGGTAAAAGTTCACTGAATCCCGAGGAT,1.74,2.79,2.51,1.79,1.07,4.85,8.64,8.64,7.7,9.26
ACTATTAGTTGAGGCGAGGGCAACCGATAGGTTG,0.489,0.289,0.0582,0.0711,0.108,0.378,0.389,0.0046,0.138,-0.0218
CCTACTGGGCCAAGGTCATTCATCAGTCAAAGCA,3.63,3.65,1.71,3.07,0.00532,4.07,3.93,4.44,1.62,3.51
GGAACGAGGGCATTCAAGTTGATAGCATGGCGAT,1.18,1.46,-0.583,0.241,-0.723,1.52,1.12,0.948,-0.0725,0.427
ATATGTAGGTTGAGGGTCATTCAGGTTGGTTCGC,3.26,3.21,1.56,3.31,1.32,4.86,7.99,7.58,6.69,7.97
GCTAGCAGGCCATTTGGGTCACTCAGTGACGGGC,0.0736,-0.00862,-0.609,-0.133,-1.43,1.14,0.272,0.402,-0.825,-0.0196
CGTCCAAGGTCAATGCTAGGGCAGTGAAAGCATT,6.49,4.8,0.528,3.57,0.446,5.03,3.68,4.65,1.05,3.08
ATATGTAGGTTAGCTTGGGTCATTCAGACTAGGC,2.44,5.2,0.866,2.43,0.362,3.42,3.84,3.34,1.32,2.41
TCTAGCAGGCCAGACGGTCACTCAAGAGGTACGG,-0.139,-0.465,-0.491,-0.378,-0.934,0.21,0.662,1.52,1.72,1.67
ACTGACAGGTGATGAAGGTAACTCAGGCTATCAT,-0.15,-0.398,-0.445,-0.455,-0.408,-0.0489,0.472,0.0848,0.0417,0.219
ATCTCTAGGTAACCAAGTTCAGTGCATGCCGAAC,0.755,1.14,0.876,0.833,0.777,1.38,0.901,0.936,0.401,0.474
TCTAACAGGCCAGAGGGTCACTCAAGAGGTACGG,1.24,1.31,-0.315,1.47,-0.439,2.54,1.41,2.62,3.2,2.71
ATCGAAAGGTCGTGGTGAGTATAGAGAAAGGGAA,5.04,4.49,0.646,3.78,1.75,5.5,4.16,4.2,1.54,3.12
AATACAGGGTCATCGTAGGCGAGAGTACGCACAG,7.5,6.16,2.08,4.6,1.54,5.94,6.58,6.21,2.48,4.92
TCTAGTTGGTCACAGGTCACACACTCGAAATGCG,2.89,2.92,1.82,3.13,0.99,4.37,7.08,6.5,6.07,7.04
CAAACTAGGTCACCAAAGGTCAAAGTCGAATGAC,7.53,8.61,8.25,7.82,3.21,6.74,10.1,8.27,6.41,8.55
TCGAGTAGGTTAGTAGGGGCATTCAGCCAACATA,0.292,-0.0612,-0.0759,0.774,-0.216,1.29,1.01,1.82,0.971,1.35
TCAGACAGCTGAAGGTAACTCAGGTACGCAGTCG,-0.16,1.22,-0.677,0.336,-0.931,0.454,0.398,1.49,2.91,2.14
ATCTCTAGGTAAAGATAGTTCAGTCAATGCAAAT,0.395,4.34,0.831,0.948,0.433,0.518,0.623,0.469,0.292,0.471
